Inconclusive results are not listed. A call without a number means that no potency is given here. Activity calls are given as the source filed them. Calls follow the shape of the dose curve; as a rule, active = well fitted curve in the direction sought with a large enough effect; inconclusive = small, poorly fitted or top-dose-only effect, or another doubt; inactive = no such curve, though single readings can be large; an effect the other way counts as inactive or inconclusive.
experiment: qHTS of pediatric cancer cell lines to identify multiple opportunities for drug repurposing: Primary screen for NB-EBc1 cells (AID 1347095); conditions: NB-EBc1 neuroblastoma viability, CellTiter-Glo luminescence, 48 h; series mostly up to 46 µM; also: potency is read from the fitted curve at half-maximal effect
Procedure, shortened: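 Plated cells (500-1,000 per well, growth media) were allowed to settle for 5 hours, treated with compound dilutions for 48 hours, then lysed with CellTiter-Glo for 15 min at room temperature before luminescence reading.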

Compound	Potency
CCN(CC)CCNC(=O)COc1ccc(Cl)cc1	inactive
Cc1onc(-c2c(Cl)cccc2Cl)c1C(=O)N[C@@H]1C(=O)N2[C@@H]1SC(C)(C)[C@@H]2C(=O)O	inactive
CC(C)(C)NC(=O)[C@@H]1CN(Cc2cccnc2)CCN1C[C@@H](O)C[C@@H](Cc1ccccc1)C(=O)N[C@H]1c2ccccc2C[C@H]1O	inactive
C=CCc1ccc(O)c(OC)c1	inactive
NCCc1ccn[nH]1	inactive
OC[C@H]1O[C@H](O[C@]2(CCl)O[C@H](CCl)[C@@H](O)[C@@H]2O)[C@H](O)[C@@H](O)[C@H]1Cl	inactive
COc1c2occc2c(OC)c2c(=O)cc(C)oc12	inactive
COc1cc2c(cc1OC)[C@@H]1CC(=O)[C@@H](CC(C)C)CN1CC2	inactive
C[C@H](CCC(=O)O)[C@H]1CC[C@H]2[C@@H]3C(=O)C[C@@H]4CC(=O)CC[C@]4(C)[C@H]3CC(=O)[C@]12C	inactive
C[C@@H]1C[C@H]2[C@@H]3CCC4=CC(=O)C=C[C@]4(C)[C@@]3(F)[C@@H](O)C[C@]2(C)[C@H]1C(=O)CO	inactive
CN(C)CC/C=C1/c2ccccc2COc2ccc(CC(=O)O)cc21	inactive
C/C=C/c1ccc(OC)cc1	inactive
CN=C(NC#N)Nc1ccc(C2=NNC(=O)CC2C)cc1 (stereo not given)	inactive
CCC(C(=O)OCCN(CC)CC)c1ccccc1 (stereo not given)	inactive
CC(=O)Oc1ccc(C(=C2CCCCC2)c2ccc(OC(C)=O)cc2)cc1	inactive
O=C(Nc1ccc(Cl)c(Cl)c1)C1CC1	inactive
CCC(=O)c1c(O)cc(O)cc1O	inactive
Cc1cccn2c(=O)c(-c3nnn[nH]3)cnc12	inactive

Compound	Potency
CC1(C)O[C@@H]2C[C@H]3[C@@H]4C[C@H](F)C5=CC(=O)CC[C@]5(C)[C@H]4[C@@H](O)C[C@]3(C)[C@]2(C(=O)CO)O1	inactive
C[C@]12CC[C@H]3[C@@H](CCC4=CC(=O)CC[C@@]43C)[C@@H]1CC[C@@H]2C(=O)CO	inactive
Cc1c(C(N)=O)cc([N+](=O)[O-])cc1[N+](=O)[O-]	inactive
Cc1c(C(C)C)c(=O)n(-c2ccccc2)n1C	inactive
CC(=O)OCC(=O)[C@@]1(O)[C@H](C)C[C@H]2[C@@H]3CCC4=CC(=O)C=C[C@]4(C)[C@@]3(F)[C@@H](O)C[C@@]21C	inactive
OCc1ccccc1O	inactive
CCN1CCCC1=O	inactive
OC[C@H]1O[C@@H](n2cnc3c(=S)nc[nH]c32)[C@H](O)[C@@H]1O	1330 nM (active)
CCOC(=O)c1cccc(N)c1	inactive
CC(=O)[C@H]1CC[C@H]2[C@@H]3C[C@H](C)C4=CC(=O)CC[C@]4(C)[C@H]3[C@@H](O)C[C@]12C	inactive
NCCCC[C@H](N[C@@H](CCc1ccccc1)C(=O)O)C(=O)N1CCC[C@H]1C(=O)O	inactive
Cc1cc(O)c(C(C)C)cc1Cl	inactive
COc1cc(/C=C/C(=O)O[C@H]2CC[C@]34C[C@]35CC[C@]3(C)[C@@H]([C@H](C)CCC=C(C)C)CC[C@@]3(C)[C@@H]5CC[C@H]4C2(C)C)ccc1O	inactive
CC1(C)O[C@@H]2C[C@H]3[C@@H]4CCC5=CC(=O)CC[C@]5(C)[C@@]4(F)[C@@H](O)C[C@]3(C)[C@]2(C(=O)CCl)O1	inactive
Nc1ccc(C(=O)O)cc1	inactive
CN1CCN(C(c2ccccc2)c2ccccc2)CC1	inactive
CC1(C)O[C@@H]2C[C@H]3[C@@H]4C[C@H](F)C5=CC(=O)C=C[C@]5(C)[C@H]4[C@@H](O)C[C@]3(C)[C@]2(C(=O)CO)O1	inactive
Nc1nc2ncc(CNc3ccc(C(=O)N[C@@H](CCC(=O)O)C(=O)O)cc3)nc2c(=O)[nH]1	inactive

experiment: qHTS of pediatric cancer cell lines to identify multiple opportunities for drug repurposing: Primary screen for U-2 OS cells (AID 1347096); conditions: U-2 OS viability, CellTiter-Glo luminescence, 48 h; series mostly up to 46 µM; also: nearly all actives have a fitted effect of over 50% in size
Procedure, shortened: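 Cells (500-1,000/well) in growth media were settled 5 h at 37 degrees C, then given compounds for 48 h. Viability was read as CellTiter-Glo luminescence. Primary runs used MIPE at 11 points (0.78 nM-46 µM) and NPC at 8 points (0.59 nM-46 µM); follow-ups used 11 points.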

Compound	Potency
CCN(CC)CCNC(=O)COc1ccc(Cl)cc1	inactive
CC(C)(C)NC(=O)[C@@H]1CN(Cc2cccnc2)CCN1C[C@@H](O)C[C@@H](Cc1ccccc1)C(=O)N[C@H]1c2ccccc2C[C@H]1O	inactive
C=CCc1ccc(O)c(OC)c1	inactive
NCCc1ccn[nH]1	inactive
OC[C@H]1O[C@H](O[C@]2(CCl)O[C@H](CCl)[C@@H](O)[C@@H]2O)[C@H](O)[C@@H](O)[C@H]1Cl	inactive
C[C@H](CCC(=O)O)[C@H]1CC[C@H]2[C@@H]3C(=O)C[C@@H]4CC(=O)CC[C@]4(C)[C@H]3CC(=O)[C@]12C	inactive
C[C@@H]1C[C@H]2[C@@H]3CCC4=CC(=O)C=C[C@]4(C)[C@@]3(F)[C@@H](O)C[C@]2(C)[C@H]1C(=O)CO	inactive
CCC(C(=O)OCCN(CC)CC)c1ccccc1 (stereo not given)	inactive
CC(=O)Oc1ccc(C(=C2CCCCC2)c2ccc(OC(C)=O)cc2)cc1	inactive
Cc1cccn2c(=O)c(-c3nnn[nH]3)cnc12	inactive
CC1(C)O[C@@H]2C[C@H]3[C@@H]4C[C@H](F)C5=CC(=O)CC[C@]5(C)[C@H]4[C@@H](O)C[C@]3(C)[C@]2(C(=O)CO)O1	inactive
Cc1c(C(N)=O)cc([N+](=O)[O-])cc1[N+](=O)[O-]	inactive
CC(=O)OCC(=O)[C@@]1(O)[C@H](C)C[C@H]2[C@@H]3CCC4=CC(=O)C=C[C@]4(C)[C@@]3(F)[C@@H](O)C[C@@]21C	inactive
OCc1ccccc1O	inactive
CCN1CCCC1=O	inactive
CC(=O)[C@H]1CC[C@H]2[C@@H]3C[C@H](C)C4=CC(=O)CC[C@]4(C)[C@H]3[C@@H](O)C[C@]12C	inactive
NCCCC[C@H](N[C@@H](CCc1ccccc1)C(=O)O)C(=O)N1CCC[C@H]1C(=O)O	inactive
COc1cc(/C=C/C(=O)O[C@H]2CC[C@]34C[C@]35CC[C@]3(C)[C@@H]([C@H](C)CCC=C(C)C)CC[C@@]3(C)[C@@H]5CC[C@H]4C2(C)C)ccc1O	inactive
Nc1nc2ncc(CNc3ccc(C(=O)N[C@@H](CCC(=O)O)C(=O)O)cc3)nc2c(=O)[nH]1	inactive

Source: PubChem BioAssay (NCATS)
